Data from PubChem BioAssay.
Calls of active or inactive are those of the source.

Legend:
[1] = compound effects on lung adenocarcinoma cell viability – A549, calcein-AM fluorescence, 48 h, basal, profiling panel (AID 1162); conditions: higher = more signal; note: test concentration not given here
[2] = compound effects on differentiated 3T3-L1 adipocyte viability – cell-based, 3T3-L1 adipocytes, calcein-AM fluorescence, 48 h, basal, profiling panel (AID 1163); conditions: 3T3-L1 adipocytes viability, higher = more signal; note: test concentration not given here
[3] = compound effects on hepatocellular carcinoma cell viability – HepG2, calcein-AM fluorescence, 48 h, basal, profiling panel (AID 1164); conditions: higher = more signal; note: test concentration not given here
[4] = compound effects on multiple myeloma cell viability – MM1S, calcein-AM fluorescence, 48 h, basal, profiling panel (AID 1165); conditions: higher = more signal; note: test concentration not given here
[5] = calcein-AM signal in unstimulated myeloma cells – cell-based, calcein-AM fluorescence, 48 h, PK04 Diversity Set, profiling panel (AID 1166); conditions: RPMI8226 myeloma viability, higher = more signal;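 note: cells grown under basal conditions without added stimulus; test concentration not given here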
[6] = JC-1 mitochondrial signal, unstimulated HepG2 cells – cell-based, JC-1 fluorescence, 24 h, 100 nL compound, profiling panel (AID 1167); conditions: HepG2 mitochondrial potential, higher = more signal; note: test concentration not given here
[7] = JC-1 mitochondrial signal, unstimulated adipocytes – cell-based, JC-1 fluorescence, 3T3-L1 adipocytes, 24 h, 100 nL compound, profiling panel (AID 1168); conditions: JC-1 mitochondrial fluorescence, higher = more signal, called active from +8 up or from −8 down; note: test concentration not given here
[8] = JC-1 mitochondrial signal, unstimulated myeloma cells – cell-based, JC-1 fluorescence, RPMI8226, 24 h, 100 nL compound, profiling panel (AID 1169); conditions: JC-1 mitochondrial potential fluorescence, higher = more signal; note: test concentration not given here
[9] = JC-1 mitochondrial signal, unstimulated MM1S myeloma – cell-based, JC-1 fluorescence, 24 h, 100 nL compound, profiling panel (AID 1170); conditions: MM1S mitochondrial potential, higher = more signal; note: test concentration not given here
[10] = resazurin metabolic signal in A549 cells – cell-based, resazurin fluorescence, 24 h, PK04 Diversity Set, profiling panel (AID 1171); conditions: A549 viability, higher = more signal, called active from +8 up or from −8 down; note: test concentration not given here
[11] = resazurin metabolic signal in HepG2 cells – cell-based, resazurin fluorescence, 24 h, PK04 Diversity Set, profiling panel (AID 1172); conditions: HepG2 viability, higher = more signal; note: test concentration not given here
[12] = budding yeast growth changes without added modifier – OD600, strain BY4716, 24 h, basal condition, primary screen (AID 1173); conditions: S. cerevisiae BY4716 growth, OD600, 24 h; higher = more signal, called active from +8 up or from −8 down
[13] = viability profiling in MM1S myeloma cells – cell-based, resazurin fluorescence, basal, 24 h, PK04 Diversity Set, profiling panel (AID 1174); conditions: higher = more signal, called active from +8 up or from −8 down; note: test concentration not given here
[14] = biological target: Dihydroorotate dehydrogenase (quinone), mitochondrial (Plasmodium falciparum (isolate 3D7)) (UniProt Q08210); assay: inhibition of P. falciparum DHODH – biochemical, C-terminal His tag, absorbance 600 nm, primary screen (AID 1175); conditions: PfDHODH enzyme, DCIP absorbance 600 nm; higher = more signal, called active from +8 up or from −8 down;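 note: recombinant parasite enzyme with a five histidine tag at its C terminus; test concentration not given here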
Dihydroorotate dehydrogenase (quinone), mitochondrial (Plasmodium falciparum (isolate 3D7)), sequence (Q08210 whole entry, looked up): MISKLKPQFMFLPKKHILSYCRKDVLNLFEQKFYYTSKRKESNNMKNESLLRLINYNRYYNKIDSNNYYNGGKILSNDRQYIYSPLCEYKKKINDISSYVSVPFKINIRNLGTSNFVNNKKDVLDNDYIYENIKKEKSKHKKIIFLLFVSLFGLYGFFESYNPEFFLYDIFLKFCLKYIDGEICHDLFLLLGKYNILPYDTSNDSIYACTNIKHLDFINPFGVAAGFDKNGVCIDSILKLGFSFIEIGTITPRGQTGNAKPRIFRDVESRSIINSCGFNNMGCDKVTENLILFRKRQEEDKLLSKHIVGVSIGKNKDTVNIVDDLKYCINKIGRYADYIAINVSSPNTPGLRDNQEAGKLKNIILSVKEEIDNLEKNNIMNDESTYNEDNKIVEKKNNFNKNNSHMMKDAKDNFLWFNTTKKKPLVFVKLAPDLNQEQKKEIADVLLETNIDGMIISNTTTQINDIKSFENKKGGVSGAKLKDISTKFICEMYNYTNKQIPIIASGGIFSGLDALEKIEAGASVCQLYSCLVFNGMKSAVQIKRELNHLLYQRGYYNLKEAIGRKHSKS

[15] = growth modulation of vineyard yeast isolate – strain RM11-1a, OD600, basal, 24 h, primary screen (AID 1177);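 note: cultures grown under basal conditions with no added stressor; test concentration not given here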; conditions: S. cerevisiae RM11-1a growth, OD600, 24 h; higher = more signal, called active from +8 up or from −8 down
[16] = growth of efflux-deficient E. coli DRC39 – strain DRC39, OD650, 24 h, E. coli filamentation inducers, primary screen (AID 1178);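 note: growth measured as culture turbidity by optical density at 650 nm; test concentration not given here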; conditions: E. coli DRC39 acrAB, higher = more signal, called active from +8 up or from −8 down
[17] = growth of efflux-deficient E. coli DRC39 – strain DRC39, OD650, 48 h, E. coli filamentation inducers, primary screen (AID 1179);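 note: screen aims at cell division blockers that make cells filament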; conditions: E. coli DRC39 delta-acrAB growth, higher = more signal, called active from +8 up or from −8 down
[18] = viability profiling in RPMI8226 myeloma cells – cell-based, resazurin fluorescence, basal, 24 h, PK04 Diversity Set, profiling panel (AID 1180); conditions: higher = more signal;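 note: RPMI8826 multiple myeloma cell line at 5000 cells per well; test concentration not given here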
[19] = biological target: E3 ubiquitin-protein ligase XIAP (Homo sapiens) (UniProt P98170); assay: small molecules binding XIAP protein – biophysical, small-molecule microarray, fluorescence 635 nm, primary screen (AID 1181); conditions: higher = more signal;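 note: score merges 667 nm emission and signal to noise over triplicate slides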
E3 ubiquitin-protein ligase XIAP (Homo sapiens), sequence (P98170 whole entry, looked up): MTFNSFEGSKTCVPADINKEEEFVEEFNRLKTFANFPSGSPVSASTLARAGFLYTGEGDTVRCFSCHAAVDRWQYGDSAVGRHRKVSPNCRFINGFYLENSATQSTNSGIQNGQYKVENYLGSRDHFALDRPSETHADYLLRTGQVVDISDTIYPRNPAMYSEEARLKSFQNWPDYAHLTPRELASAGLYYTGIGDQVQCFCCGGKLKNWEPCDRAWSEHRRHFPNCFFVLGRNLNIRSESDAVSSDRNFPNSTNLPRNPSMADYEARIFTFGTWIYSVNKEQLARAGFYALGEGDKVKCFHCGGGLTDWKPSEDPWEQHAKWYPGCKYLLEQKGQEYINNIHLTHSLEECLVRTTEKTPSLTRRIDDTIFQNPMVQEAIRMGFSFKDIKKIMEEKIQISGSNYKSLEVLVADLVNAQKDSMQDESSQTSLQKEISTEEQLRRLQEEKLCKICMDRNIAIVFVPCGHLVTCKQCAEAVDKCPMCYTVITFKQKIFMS

| Structure (SMILES) | z-score [1] | z-score [2] | z-score [3] | z-score [4] | z-score [5] | z-score [6] | z-score [7] | z-score [8] | z-score [9] | z-score [10] | z-score [11] | z-score [12] | z-score [13] | composite z-score [14] | z-score [15] | z-score [16] | z-score [17] | z-score [18] | composite z-score [19] |
| --- | --- | --- | --- | --- | --- | --- | --- | --- | --- | --- | --- | --- | --- | --- | --- | --- | --- | --- | --- |
| CN1CCC(CCCO)=CC1C1CC1 (stereo unspecified) | 0.4 | 0.852 | -0.879 | -0.833 | 0.174 | 1.32 | 0.57 (inactive) | 0.201 | 0.389 | -0.0682 (inactive) | 0.413 | -0.821 (inactive) | 1.18 (inactive) | -1.13 (inactive) | -1.57 (inactive) | 0.887 (inactive) | 0.611 (inactive) | 0.63 | 0.77 |
| CCC(=O)[C@]12O[C@@]3([C@@H]4C(=O)OCC[C@@H]41)N(CC)C(C)=C(C(=O)OC)[C@@H](c1ccccc1)N3C2=O | 0.569 | 1.77 | 0.0496 | -0.868 | -1.8 | 0.684 | 0.112 (inactive) | -0.537 | 0.541 | -0.257 (inactive) | 0.121 | -2.81 (inactive) | -0.01 (inactive) | -0.191 (inactive) | -0.805 (inactive) | -0.772 (inactive) | 0.09 (inactive) | 0.74 | 0.0178 |
| COCCOC(=O)N1C(=O)[C@@]2(c3cc(C#CC4(O)CCCCCC4)ccc31)[C@H](C(=O)N1CCCCCCC1)[C@H]1C(=O)O[C@H](c3ccccc3)[C@H](c3ccccc3)N1[C@@H]2c1ccc(O)cc1 | -0.475 | 2.45 | -0.0416 | -0.747 | -0.733 | -0.355 | 1.16 (inactive) | -0.861 | -0.219 | 0.627 (inactive) | 0.1 | -0.975 (inactive) | 1.57 (inactive) | 0.0505 (inactive) | 0.322 (inactive) | 0.286 (inactive) | 0.264 (inactive) | 0.868 | 0.154 |
| CC(C)CN1C(=O)[C@@]2(Cc3ccccc31)c1ccccc1C(=O)N(C1CCCCC1)[C@H]2c1ccc(CO)cc1 | 0.572 | 1.86 | 0.502 | 0.845 | -0.0832 | -0.178 | 0.938 (inactive) | -0.6 | 0.00808 | 0.148 (inactive) | 0.0515 | -1.91 (inactive) | 1.05 (inactive) | -2.88 (inactive) | -1.12 (inactive) | 0.164 (inactive) | 0.464 (inactive) | 1.21 | 0.377 |
| CCOC(=O)[C@H]1C/C=C/C[C@H](C(=O)OCC)C(=O)O[C@H]2[C@@H](OC)O[C@H](CO)[C@@H](OC(=O)Nc3ccc(Br)cc3)[C@@H]2OC1=O | -4.47 | -0.34 | -5.12 | -3.28 | -4.16 | -3.44 | 2.89 (inactive) | -0.948 | -1.83 | -7.29 (inactive) | -6.68 | -1.68 (inactive) | -9.26 (active) | -1.48 (inactive) | 0.424 (inactive) | 1.65 (inactive) | 1.93 (inactive) | -7.26 | 0.0223 |
| O=C1c2ccccc2[C@](Cc2ccccc2I)(C(=O)NCc2ccccc2)[C@H](c2ccc(CO)cc2)N1Cc1ccccc1C(F)(F)F | 0.582 | 1.06 | 0.185 | -0.698 | 0.0474 | 1.11 | 0.789 (inactive) | 0.467 | 0.463 | 0.584 (inactive) | 0.716 | -0.712 (inactive) | 1.32 (inactive) | 0.309 (inactive) | 0.758 (inactive) | 0.0438 (inactive) | 0.0442 (inactive) | 1.21 | -0.17 |
| C=CC[C@]1(C(=O)OC)N=C(c2ccc(OCCCO)cc2)O[C@H]1c1ccccc1CN=[N+]=[N-] | -0.844 | 1.51 | -1.09 | -2.04 | -2.24 | -0.000782 | 0.21 (inactive) | -1.01 | 0.734 | -0.179 (inactive) | 0.84 | -4.46 (inactive) | -0.609 (inactive) | 0.632 (inactive) | 0.0359 (inactive) | 2.63 (inactive) | 0.604 (inactive) | 0.239 | 0.232 |
| CC/C=C/C(=O)N(C[C@@H]1CCCO1)[C@@H]1CC(C(=O)NCCO)=C[C@H](Oc2c(I)cc(CO)cc2OC)[C@H]1O | 1.65 | 0.407 | 0.362 | 0.0808 | 0.587 | 2.48 | 1.32 (inactive) | -0.0319 | 0.265 | 1.07 (inactive) | 1.42 | -2.91 (inactive) | 1.08 (inactive) | -0.288 (inactive) | -2.02 (inactive) | 2.39 (inactive) | 1.03 (inactive) | 0.209 | -0.117 |
| O=C1OCCC=C[C@H]2OC34C=CCN(Cc5ccccc5)C(=O)[C@H]3N(CCO)C(=O)[C@@H]4C12 (stereo partly specified) | -0.0905 | 1.64 | -0.781 | 0.918 | -0.125 | 0.207 | 0.903 (inactive) | 0.374 | 0.183 | -0.727 (inactive) | -0.21 | -1.5 (inactive) | 0.768 (inactive) | -1.19 (inactive) | -2.28 (inactive) | 1.27 (inactive) | 0.627 (inactive) | 0.47 | -0.569 |
